# Experimental data reported in article PMC7862700, “An all-to-all approach to the identification of sequence-specific readers for epigenetic DNA modifications on cytosine”.
# Experiments:
# Assay in all cases: DAPPL (digital affinity profiling via proximity ligation, sequencing); 10 mM Tris-HCl pH 7.5, 50 mM NaCl, 1 mM DTT, 4% glycerol, room temperature, 30 min; GST-TFs on glutathione beads, 16-mer random dsDNA library, 0.1% formaldehyde crosslink after washing; high values mean tight binding
# [1] = target: ETV5 (Homo sapiens, UniProt P41161 1-510); conditions: protein: recombinant; tags: N-terminal GST; dsDNA, one strand shown
# Chain of ETV5 (P41161 whole entry, the tested form may be a part): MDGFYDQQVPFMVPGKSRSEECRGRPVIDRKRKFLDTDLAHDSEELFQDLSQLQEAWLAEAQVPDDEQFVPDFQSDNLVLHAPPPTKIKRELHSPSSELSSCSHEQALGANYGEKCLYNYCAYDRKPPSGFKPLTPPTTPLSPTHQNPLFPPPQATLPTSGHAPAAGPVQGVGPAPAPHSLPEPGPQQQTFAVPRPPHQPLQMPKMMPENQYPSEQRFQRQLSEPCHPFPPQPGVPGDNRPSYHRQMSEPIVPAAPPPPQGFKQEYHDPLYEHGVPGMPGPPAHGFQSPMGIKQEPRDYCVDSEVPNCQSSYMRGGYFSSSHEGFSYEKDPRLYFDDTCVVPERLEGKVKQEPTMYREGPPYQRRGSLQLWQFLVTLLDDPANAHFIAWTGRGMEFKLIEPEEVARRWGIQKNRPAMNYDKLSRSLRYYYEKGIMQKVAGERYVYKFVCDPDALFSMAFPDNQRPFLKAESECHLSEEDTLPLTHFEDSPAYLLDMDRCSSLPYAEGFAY
# Outline: (§1)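 Binding signal is each hexamer's read frequency for a factor divided by its frequency in the tag-only sample. The factors were GST-fused human transcription factors from yeast, captured on glutathione beads, DNA-barcoded and pooled with that sample. Pools were incubated with 200 nmole of a random double-stranded 16-mer DNA library in Tris/NaCl/DTT/glycerol buffer at room temperature for 30 min, then washed, crosslinked with 0.1% formaldehyde, proximity-ligated with BsaI/T4 ligase (1 h, 37 °C), PCR-amplified and sequenced on an Illumina NextSeq500.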
# [2] = target: HSF1 (Homo sapiens, UniProt Q00613 1-529); conditions: protein: recombinant; tags: N-terminal GST; chain copies: 3; dsDNA, one strand shown
# Chain of HSF1 (Q00613 whole entry): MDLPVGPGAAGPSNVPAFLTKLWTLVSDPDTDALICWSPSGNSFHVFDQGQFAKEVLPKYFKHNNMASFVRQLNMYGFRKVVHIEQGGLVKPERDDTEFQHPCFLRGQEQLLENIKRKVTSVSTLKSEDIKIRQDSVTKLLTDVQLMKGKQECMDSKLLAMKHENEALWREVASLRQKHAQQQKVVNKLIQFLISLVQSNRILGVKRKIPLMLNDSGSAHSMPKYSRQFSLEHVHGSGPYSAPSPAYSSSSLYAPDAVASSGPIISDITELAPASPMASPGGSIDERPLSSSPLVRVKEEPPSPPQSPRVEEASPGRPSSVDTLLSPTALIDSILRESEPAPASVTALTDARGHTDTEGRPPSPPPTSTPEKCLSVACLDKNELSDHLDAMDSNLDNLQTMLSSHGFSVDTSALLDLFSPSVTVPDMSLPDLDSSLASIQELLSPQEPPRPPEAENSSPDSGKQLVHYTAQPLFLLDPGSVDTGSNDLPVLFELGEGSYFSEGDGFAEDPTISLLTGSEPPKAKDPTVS
# Outline: as §1
# [3] = target: ELF4 (Homo sapiens, UniProt Q99607 1-663); conditions: protein: recombinant; tags: N-terminal GST; dsDNA, one strand shown
# Chain of ELF4 (Q99607 whole entry): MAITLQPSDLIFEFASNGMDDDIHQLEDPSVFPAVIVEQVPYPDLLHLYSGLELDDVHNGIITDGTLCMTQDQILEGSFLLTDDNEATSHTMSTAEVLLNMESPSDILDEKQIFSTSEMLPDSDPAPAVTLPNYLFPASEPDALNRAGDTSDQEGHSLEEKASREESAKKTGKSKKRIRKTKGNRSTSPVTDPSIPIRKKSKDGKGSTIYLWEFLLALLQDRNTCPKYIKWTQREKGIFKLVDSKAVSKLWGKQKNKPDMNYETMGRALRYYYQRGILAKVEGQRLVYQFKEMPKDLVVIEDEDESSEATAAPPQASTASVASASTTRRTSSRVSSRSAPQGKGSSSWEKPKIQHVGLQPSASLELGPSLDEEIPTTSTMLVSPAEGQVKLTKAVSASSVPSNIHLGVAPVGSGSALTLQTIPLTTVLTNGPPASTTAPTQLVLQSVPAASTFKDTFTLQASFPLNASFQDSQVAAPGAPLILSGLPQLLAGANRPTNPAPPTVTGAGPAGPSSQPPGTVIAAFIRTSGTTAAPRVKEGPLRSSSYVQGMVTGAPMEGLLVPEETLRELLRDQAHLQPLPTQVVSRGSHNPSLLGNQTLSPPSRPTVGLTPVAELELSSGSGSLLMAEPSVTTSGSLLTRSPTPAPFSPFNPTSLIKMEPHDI
# Outline: as §1
# [4] = target: T1, ELK4 (Homo sapiens, UniProt P28324-2 1-405); conditions: protein: recombinant; tags: N-terminal GST; dsDNA, one strand shown
# T1 sequence: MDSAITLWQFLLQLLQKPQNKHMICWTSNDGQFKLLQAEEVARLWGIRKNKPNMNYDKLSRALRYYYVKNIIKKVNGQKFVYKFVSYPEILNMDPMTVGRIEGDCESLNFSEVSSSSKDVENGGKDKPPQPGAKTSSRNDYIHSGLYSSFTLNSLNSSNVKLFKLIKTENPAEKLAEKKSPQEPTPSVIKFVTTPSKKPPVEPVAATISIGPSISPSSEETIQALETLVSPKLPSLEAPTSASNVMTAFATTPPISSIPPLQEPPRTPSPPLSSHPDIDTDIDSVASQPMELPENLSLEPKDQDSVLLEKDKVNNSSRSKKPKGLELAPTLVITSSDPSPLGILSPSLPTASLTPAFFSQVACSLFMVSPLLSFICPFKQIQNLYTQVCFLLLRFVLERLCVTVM
# Outline: as §1
# [5] = target: T2, ERF (Homo sapiens, UniProt P50548 1-548); conditions: protein: recombinant; tags: N-terminal GST; dsDNA, one strand shown
# T2 sequence: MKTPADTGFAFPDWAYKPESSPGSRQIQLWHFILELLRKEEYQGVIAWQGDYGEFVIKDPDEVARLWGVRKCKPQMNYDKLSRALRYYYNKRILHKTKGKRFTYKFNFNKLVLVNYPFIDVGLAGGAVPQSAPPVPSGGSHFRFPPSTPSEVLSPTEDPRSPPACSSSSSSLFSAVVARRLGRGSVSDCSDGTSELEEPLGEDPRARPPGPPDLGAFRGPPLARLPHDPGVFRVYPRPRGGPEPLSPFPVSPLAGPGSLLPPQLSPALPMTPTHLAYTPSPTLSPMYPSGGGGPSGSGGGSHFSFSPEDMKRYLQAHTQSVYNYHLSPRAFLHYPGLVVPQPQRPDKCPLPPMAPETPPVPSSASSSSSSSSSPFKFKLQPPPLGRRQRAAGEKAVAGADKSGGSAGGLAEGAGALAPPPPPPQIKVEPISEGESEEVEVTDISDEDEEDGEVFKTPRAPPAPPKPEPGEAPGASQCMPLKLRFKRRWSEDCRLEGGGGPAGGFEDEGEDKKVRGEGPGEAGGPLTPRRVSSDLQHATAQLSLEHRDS
# Outline: as §1
# [6] = target: T3, ETV3L (Homo sapiens, UniProt Q6ZN32 1-361); conditions: protein: recombinant; tags: N-terminal GST; dsDNA, one strand shown
# T3 sequence: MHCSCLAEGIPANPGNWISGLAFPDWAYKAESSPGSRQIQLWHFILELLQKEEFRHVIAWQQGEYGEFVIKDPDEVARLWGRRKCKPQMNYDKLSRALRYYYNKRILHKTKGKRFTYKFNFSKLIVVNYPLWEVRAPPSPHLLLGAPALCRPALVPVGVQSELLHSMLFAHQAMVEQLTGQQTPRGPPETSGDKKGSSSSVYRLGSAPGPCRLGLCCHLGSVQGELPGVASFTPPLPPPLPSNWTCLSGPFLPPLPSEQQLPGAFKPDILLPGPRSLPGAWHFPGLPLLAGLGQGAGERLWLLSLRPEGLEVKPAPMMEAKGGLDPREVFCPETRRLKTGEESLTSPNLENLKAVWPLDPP
# Outline: as §1
# [7] = target: T4, ETV7 (Homo sapiens, UniProt Q9Y603 1-341); conditions: protein: recombinant; tags: N-terminal GST; dsDNA, one strand shown
# T4 sequence: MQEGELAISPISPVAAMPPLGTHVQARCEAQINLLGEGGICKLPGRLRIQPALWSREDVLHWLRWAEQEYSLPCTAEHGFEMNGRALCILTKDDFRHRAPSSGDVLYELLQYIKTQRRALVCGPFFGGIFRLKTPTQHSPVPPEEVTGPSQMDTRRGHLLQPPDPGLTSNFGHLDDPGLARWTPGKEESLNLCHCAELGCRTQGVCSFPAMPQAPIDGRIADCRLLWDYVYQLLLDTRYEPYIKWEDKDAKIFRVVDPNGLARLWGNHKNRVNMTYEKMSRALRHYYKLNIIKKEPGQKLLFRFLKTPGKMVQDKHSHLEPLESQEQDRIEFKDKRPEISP
# Outline: as §1
# [8] = target: T5, ELF5 (Homo sapiens, UniProt Q9UKW6-2 1-255); conditions: protein: recombinant; tags: N-terminal GST; dsDNA, one strand shown
# T5 sequence: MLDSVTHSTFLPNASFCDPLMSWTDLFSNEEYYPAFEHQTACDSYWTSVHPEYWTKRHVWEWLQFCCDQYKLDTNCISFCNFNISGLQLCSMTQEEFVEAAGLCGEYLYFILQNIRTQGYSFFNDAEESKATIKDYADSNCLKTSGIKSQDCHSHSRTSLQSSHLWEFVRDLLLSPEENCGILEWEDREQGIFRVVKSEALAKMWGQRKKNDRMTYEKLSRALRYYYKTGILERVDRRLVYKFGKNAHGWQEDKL
# Outline: as §1
# [9] = target: T6, FEV (Homo sapiens, UniProt Q99581 1-238); conditions: protein: recombinant; tags: N-terminal GST; dsDNA, one strand shown
# T6 sequence: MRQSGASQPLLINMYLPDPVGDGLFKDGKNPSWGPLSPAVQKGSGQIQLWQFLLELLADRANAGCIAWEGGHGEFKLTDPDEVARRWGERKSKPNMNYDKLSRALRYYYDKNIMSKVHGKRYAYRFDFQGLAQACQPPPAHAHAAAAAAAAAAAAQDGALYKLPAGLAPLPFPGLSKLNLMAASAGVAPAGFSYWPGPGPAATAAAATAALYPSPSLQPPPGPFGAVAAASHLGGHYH
# Outline: as §1
# [10] = target: T7, ETV2 (Homo sapiens, UniProt O00321 1-342); conditions: protein: recombinant; tags: N-terminal GST; dsDNA, one strand shown
# T7 sequence: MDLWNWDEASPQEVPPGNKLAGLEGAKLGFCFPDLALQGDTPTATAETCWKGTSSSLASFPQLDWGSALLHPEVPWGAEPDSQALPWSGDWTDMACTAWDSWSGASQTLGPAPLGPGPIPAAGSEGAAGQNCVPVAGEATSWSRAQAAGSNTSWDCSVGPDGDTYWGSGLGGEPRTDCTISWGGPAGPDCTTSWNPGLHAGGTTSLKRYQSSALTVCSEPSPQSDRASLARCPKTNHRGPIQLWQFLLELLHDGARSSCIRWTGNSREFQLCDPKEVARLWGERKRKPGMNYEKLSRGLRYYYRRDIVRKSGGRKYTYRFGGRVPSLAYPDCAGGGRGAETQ
# Outline: as §1
# [11] = target: CRX (Homo sapiens, UniProt O43186 1-299); conditions: protein: recombinant; tags: N-terminal GST; dsDNA, one strand shown
# Chain of CRX (O43186 whole entry): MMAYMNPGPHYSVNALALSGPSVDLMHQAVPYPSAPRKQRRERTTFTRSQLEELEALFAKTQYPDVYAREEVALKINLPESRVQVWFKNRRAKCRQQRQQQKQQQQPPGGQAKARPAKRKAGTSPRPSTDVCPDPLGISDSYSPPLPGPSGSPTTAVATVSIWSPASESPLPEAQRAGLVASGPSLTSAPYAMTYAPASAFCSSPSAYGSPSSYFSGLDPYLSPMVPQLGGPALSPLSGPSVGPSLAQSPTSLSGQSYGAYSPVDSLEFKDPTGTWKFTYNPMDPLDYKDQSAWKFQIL
# Outline: as §1
# [12] = target: ETV1 (Homo sapiens, UniProt P50549 1-477); conditions: protein: recombinant; tags: N-terminal GST; dsDNA, one strand shown
# Chain of ETV1 (P50549 whole entry): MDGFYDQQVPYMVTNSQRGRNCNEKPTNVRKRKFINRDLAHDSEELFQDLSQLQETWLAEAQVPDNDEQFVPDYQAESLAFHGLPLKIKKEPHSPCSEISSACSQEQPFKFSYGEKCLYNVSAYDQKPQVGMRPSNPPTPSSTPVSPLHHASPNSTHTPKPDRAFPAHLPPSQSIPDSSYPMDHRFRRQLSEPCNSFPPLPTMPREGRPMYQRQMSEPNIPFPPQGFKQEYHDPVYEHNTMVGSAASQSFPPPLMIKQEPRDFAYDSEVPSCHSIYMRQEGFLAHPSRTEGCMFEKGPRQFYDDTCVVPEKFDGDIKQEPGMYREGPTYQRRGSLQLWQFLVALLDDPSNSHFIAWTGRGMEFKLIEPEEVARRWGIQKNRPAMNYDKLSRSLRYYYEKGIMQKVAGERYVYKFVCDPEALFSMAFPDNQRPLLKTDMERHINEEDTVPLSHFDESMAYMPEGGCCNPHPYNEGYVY
# Outline: as §1
# [13] = target: T8, ETS2 (Homo sapiens, UniProt P15036 1-469); conditions: protein: recombinant; tags: N-terminal GST; dsDNA, one strand shown
# T8 sequence: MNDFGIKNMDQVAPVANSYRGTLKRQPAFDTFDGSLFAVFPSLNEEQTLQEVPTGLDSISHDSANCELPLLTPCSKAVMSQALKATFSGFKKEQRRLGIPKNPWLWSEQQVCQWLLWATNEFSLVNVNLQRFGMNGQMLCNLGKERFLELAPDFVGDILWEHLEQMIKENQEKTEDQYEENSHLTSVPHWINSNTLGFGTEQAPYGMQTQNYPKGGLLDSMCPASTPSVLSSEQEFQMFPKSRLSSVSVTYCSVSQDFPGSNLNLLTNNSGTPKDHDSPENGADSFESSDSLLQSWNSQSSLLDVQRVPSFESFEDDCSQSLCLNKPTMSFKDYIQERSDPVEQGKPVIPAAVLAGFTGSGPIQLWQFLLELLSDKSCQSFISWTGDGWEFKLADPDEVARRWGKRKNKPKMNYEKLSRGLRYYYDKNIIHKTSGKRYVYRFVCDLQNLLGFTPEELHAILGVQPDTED
# Outline: as §1
# [14] = target: T9, SPDEF (Homo sapiens, UniProt O95238 1-335); conditions: protein: recombinant; tags: N-terminal GST; dsDNA, one strand shown
# T9 sequence: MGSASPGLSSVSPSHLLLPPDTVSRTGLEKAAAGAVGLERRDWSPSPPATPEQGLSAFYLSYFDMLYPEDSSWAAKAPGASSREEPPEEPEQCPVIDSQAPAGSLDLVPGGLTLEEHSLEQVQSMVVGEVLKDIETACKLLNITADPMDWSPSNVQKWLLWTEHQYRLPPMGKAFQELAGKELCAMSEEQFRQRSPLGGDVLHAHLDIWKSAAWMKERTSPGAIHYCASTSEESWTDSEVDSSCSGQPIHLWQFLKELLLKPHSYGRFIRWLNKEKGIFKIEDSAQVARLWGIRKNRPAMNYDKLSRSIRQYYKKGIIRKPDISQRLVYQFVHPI
# Outline: as §1
# [15] = target: T10, ETV3 (Homo sapiens, UniProt P41162-2 1-143); conditions: protein: recombinant; tags: N-terminal GST; dsDNA, one strand shown
# T10 sequence: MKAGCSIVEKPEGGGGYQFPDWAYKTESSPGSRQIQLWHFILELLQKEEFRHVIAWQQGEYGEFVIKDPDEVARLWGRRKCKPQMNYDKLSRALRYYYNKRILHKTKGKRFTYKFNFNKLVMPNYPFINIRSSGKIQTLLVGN
# Outline: as §1
# [16] = target: ETV6 (Homo sapiens, UniProt P41212 1-452); conditions: protein: recombinant; tags: N-terminal GST; dsDNA, one strand shown
# Chain of ETV6 (P41212 whole entry): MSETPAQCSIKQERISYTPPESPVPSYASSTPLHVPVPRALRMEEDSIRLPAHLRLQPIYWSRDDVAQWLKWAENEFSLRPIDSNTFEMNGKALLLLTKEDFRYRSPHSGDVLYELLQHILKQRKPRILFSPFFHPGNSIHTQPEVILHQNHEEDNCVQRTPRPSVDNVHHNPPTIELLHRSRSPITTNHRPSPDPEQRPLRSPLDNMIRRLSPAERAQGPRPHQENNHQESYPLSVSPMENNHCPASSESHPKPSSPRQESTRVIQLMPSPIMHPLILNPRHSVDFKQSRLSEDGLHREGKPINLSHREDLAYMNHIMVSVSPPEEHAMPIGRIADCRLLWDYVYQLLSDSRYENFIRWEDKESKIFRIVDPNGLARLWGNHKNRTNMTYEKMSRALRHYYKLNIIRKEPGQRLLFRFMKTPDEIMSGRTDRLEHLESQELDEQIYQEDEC
# Outline: as §1
Sequence,binding signal [1],binding signal [2],binding signal [3],binding signal [4],binding signal [5],binding signal [6],binding signal [7],binding signal [8],binding signal [9],binding signal [10],binding signal [11],binding signal [12],binding signal [13],binding signal [14],binding signal [15],binding signal [16]
CGATGA,"1.05 fold enrichment (6-mer frequency, TF over GST control)","1.02 fold enrichment (6-mer frequency, TF over GST control)","1.06 fold enrichment (6-mer frequency, TF over GST control)","1.01 fold enrichment (6-mer frequency, TF over GST control)","1.14 fold enrichment (6-mer frequency, TF over GST control)","1.12 fold enrichment (6-mer frequency, TF over GST control)","1.13 fold enrichment (6-mer frequency, TF over GST control)","1.01 fold enrichment (6-mer frequency, TF over GST control)",,,,,,,,
GGTATA,"1.1 fold enrichment (6-mer frequency, TF over GST control)","1.08 fold enrichment (6-mer frequency, TF over GST control)","1.08 fold enrichment (6-mer frequency, TF over GST control)","1.1 fold enrichment (6-mer frequency, TF over GST control)","1.18 fold enrichment (6-mer frequency, TF over GST control)","1.12 fold enrichment (6-mer frequency, TF over GST control)","1.13 fold enrichment (6-mer frequency, TF over GST control)","1.09 fold enrichment (6-mer frequency, TF over GST control)","1.08 fold enrichment (6-mer frequency, TF over GST control)","1.05 fold enrichment (6-mer frequency, TF over GST control)","1.02 fold enrichment (6-mer frequency, TF over GST control)","1.11 fold enrichment (6-mer frequency, TF over GST control)","1.08 fold enrichment (6-mer frequency, TF over GST control)","1.12 fold enrichment (6-mer frequency, TF over GST control)","1.11 fold enrichment (6-mer frequency, TF over GST control)","1.03 fold enrichment (6-mer frequency, TF over GST control)"
TTGCGC,"1.11 fold enrichment (6-mer frequency, TF over GST control)","1.05 fold enrichment (6-mer frequency, TF over GST control)","1.06 fold enrichment (6-mer frequency, TF over GST control)",,"1.28 fold enrichment (6-mer frequency, TF over GST control)","1.13 fold enrichment (6-mer frequency, TF over GST control)","1.12 fold enrichment (6-mer frequency, TF over GST control)","1.03 fold enrichment (6-mer frequency, TF over GST control)","1.05 fold enrichment (6-mer frequency, TF over GST control)","1.11 fold enrichment (6-mer frequency, TF over GST control)","1.05 fold enrichment (6-mer frequency, TF over GST control)","1.16 fold enrichment (6-mer frequency, TF over GST control)","1.16 fold enrichment (6-mer frequency, TF over GST control)","1.06 fold enrichment (6-mer frequency, TF over GST control)","1.07 fold enrichment (6-mer frequency, TF over GST control)","1.06 fold enrichment (6-mer frequency, TF over GST control)"
